Measured values from PubChem BioAssay AID837 (The Scripps Research Institute Molecular Screening Center, 2007).
Calls of active or inactive are those of the source.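 Rule for the calls: active = relative FRET score above 0.01, or acceptor fluorescence over 30% below the sample-well median; inactive = the rest.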

Target: Protein Rev (Human immunodeficiency virus type 1 group M subtype B (isolate WMJ22)) (UniProt P05866)
Test: disruptors of Rev peptide-RRE RNA complex – biochemical, FRET, acceptor and relative FRET calls, confirmation (AID 837);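 note: relative FRET combines rise in Cy5 acceptor with fall in fluorescein donor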
Conditions: Fl-Rev peptide / Cy5-RRE RNA FRET, 1536-well; at 8 µM

Protein Rev (Human immunodeficiency virus type 1 group M subtype B (isolate WMJ22)), sequence (P05866 whole entry, looked up): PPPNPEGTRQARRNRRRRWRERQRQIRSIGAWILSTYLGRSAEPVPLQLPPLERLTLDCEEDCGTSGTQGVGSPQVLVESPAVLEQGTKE

Compound	outcome
C=CCNCCCCOc1c(Cl)cc(C)cc1Br	inactive
COc1ccc(C(=O)c2coc3ccc(O)c(CN4CCCC4)c23)cc1	inactive
CN(C)CC(O)COc1ccc(-c2ccc(C#N)cc2)cc1 (stereo not given)	active
CC(C)COc1ccc(Cc2cnc(N)nc2N)cc1	active
CC(NCc1ccc(N(C)C)cc1)C1CC2CCC1C2 (stereo not given)	active
CN(C)CC(O)COc1ccc(C(C)(C)c2ccc(OCC(O)CN(C)C)cc2)cc1 (stereo not given)	inactive
CC(Nc1nc(N2CCCCC2)nc2ccccc12)c1ccccc1 (stereo not given)	inactive
CCN(CC)CCn1c(=N)n(CCOc2ccccc2)c2ccccc21	inactive
O=C(Nc1nccs1)c1ccc(-c2ccccc2Cl)o1	inactive
O=C(Nc1nccs1)c1cc2c(s1)-c1ccccc1OC2	inactive
CCOC(=O)CSc1ccc(S(=O)(=O)N(C)C2CCCCC2)cc1[N+](=O)[O-]	inactive
CN=C1c2cc3cc(OC)ccc3n2CCN1Cc1ccccc1	inactive
O=c1cc(-c2ccco2)oc2c1ccc1ccccc12	inactive
CC(C)OC(=O)c1c2nc3ccccc3nc2n2c1[nH]c(=O)c1ccccc12	inactive
CCN(CC)CC(O)COCCC12CC3CC(CC(C3)C1)C2 (stereo not given)	inactive
CCN1CCCC1CNC(=O)c1c(O)c2c([nH]c1=O)CCCC2 (stereo not given)	inactive
CCN(CC)CCNC1=NCCn2c1cc1cc(OC)ccc12	active
O=C(N/N=C/c1ccc(F)cc1)c1cc(-c2ccco2)nc2ccccc12	active; quenches the donor
C/C=C/c1ccc(OCCCNC2CCCC2)c(OC)c1	inactive
c1coc(CNc2c3c(nc4ccccc24)CCC3)c1	inactive

Compound	outcome
Cc1ccc(S(=O)(=O)c2c(COC(=O)c3ccc(Cl)cc3)c(-c3ccccc3)nn2C)cc1	inactive
NCCCCCc1nnc(SC/C=C/c2ccccc2)o1	inactive
O=C(CN1C2=NCCN2c2ccccc21)c1ccc(Br)cc1	active
Cc1cccc(N2C(N)=NC(N)=NC23CCCCC3)c1	inactive
C=CCn1cc(-c2ccccc2)cc(C#N)c1=O	inactive
Cc1ccc(Nc2nc(N)nc(CSc3nnnn3-c3ccccc3)n2)cc1	inactive
CCc1nnc(NC(=O)c2ccc3c(c2)C(=O)N(C(C)(C)C)C3=O)s1	inactive
O=[N+]([O-])c1ccc2nc(-c3ccc(Cl)cc3)n(OCc3ccccc3)c2c1	inactive
C1=C2C[N+]3(CCCC3)CC2Cc2ccc3ccccc3c21 (stereo not given)	inactive
COc1cc2[nH]c(=O)c(C(=O)NCCCN3CCCCC3)c(O)c2cc1OC	inactive
Cc1nc(Nc2ccncc2)c2oc3ccccc3c2n1	active
N=c1n(CCO)c2ccccc2n1Cc1ccccc1Cl	inactive
CC(=Nc1ccc(C)cc1)c1sc2ccccc2c1O	inactive
NCCCC(=O)N1c2ccccc2Sc2ccccc21	active
CCn1c(=N)n(CCOc2ccc(OC)cc2)c2ccccc21	inactive
CCN1C2=NCCCN2c2cc(C)c(C)cc21	inactive
Nc1cccc2nc3ccccc3cc12	inactive
OC(CNC1CCCC1)COc1c(F)cc(Br)cc1F (stereo not given)	inactive
FC(F)(F)c1cc(-c2ccco2)nc(NCc2ccc(Cl)cc2)n1	inactive
CC1=NOC(=O)/C1=C/c1ccc(N(C)C)cc1	active; fluoresces like the donor
